The supplement of paper PMC10849652
About 8,800 targets were measured; listed, in parts, are those with a hit and a random draw of the rest. About 0.5% of all pairs of compound and target were hits.

Columns and labels:
Experiment in all cases: log2 fold change, soluble protein after heating vs DMSO (PISA); higher = thermal stabilisation; K562 lysate, 10 uM; active = over 0.2 and 3.5 SD of the protein, either way, in both replicates (recomputed)
vemurafenib = compound: CCCS(=O)(=O)Nc1ccc(F)c(C(=O)c2c[nH]c3ncc(-c4ccc(Cl)cc4)cc23)c1F [vemurafenib]
Summary of the method: (§1)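 K562 pellets were dounce-homogenised in PBS pH 7.4 with 1 mM MgCl2, and the crude extract at 1 mg/mL protein was treated with 10 μM compound for 30 min. Aliquots were heated for 3 min across 48°C-58°C, pooled, and brought to 0.5% NP-40 at 4°C; soluble protein was the supernatant after 21,000xg for 90 min. Soluble protein was quantified by TMTpro 16plex LC-MS/MS with channel sums equalised, and reported as log2 fold change in thermal stability against DMSO controls, with values from duplicates.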

[1] = compound: CCCS(=O)(=O)Nc1ccc(F)c(C(=O)c2c[nH]c3ncc(Cl)cc23)c1F
Summary of the method: as §1

barasertib = compound: CCN(CCCOc1ccc2c(Nc3cc(CC(=O)Nc4cccc(F)c4)[nH]n3)ncnc2c1)CCOP(=O)(O)O [barasertib]
Summary of the method: as §1

[2] = compound: CC[C@@H]1C(=O)N(C)c2cnc(Nc3ccc(C(=O)NC4CCN(C)CC4)cc3OC)nc2N1C1CCCC1
Summary of the method: as §1

volasertib = compound: CC[C@@H]1C(=O)N(C)c2cnc(Nc3ccc(C(=O)N[C@H]4CC[C@H](N5CCN(CC6CC6)CC5)CC4)cc3OC)nc2N1C(C)C [volasertib]
Summary of the method: as §1

[3] = compound: CCn1c(C(=O)N(C2CC2)C2CC2)cc2c3c(ncn3C)c(Nc3cc(C)n(C)n3)nc21
Summary of the method: as §1

[4] = compound: CCn1cc(-c2ccnc3[nH]c(-c4cccc(CN(C)C)c4)cc23)c(-c2ccc(NC(=O)N(C)C)cc2)n1
Summary of the method: as §1

[5] = compound: CN1CCC(CNc2ccc3ncc(-c4cccc(OC(F)(F)F)c4)n3n2)CC1
Summary of the method: as §1

saracatinib = compound: CN1CCN(CCOc2cc(OC3CCOCC3)c3c(Nc4c(Cl)ccc5c4OCO5)ncnc3c2)CC1 [saracatinib]
Summary of the method: as §1

sotrastaurin = compound: CN1CCN(c2nc(C3=C(c4c[nH]c5ccccc45)C(=O)NC3=O)c3ccccc3n2)CC1 [sotrastaurin]
Summary of the method: as §1

Measured: log2 fold change

CHORDC1 (UniProt Q9UHD1)
Sequence of UniProt Q9UHD1 (Q9UHD1 whole entry, looked up): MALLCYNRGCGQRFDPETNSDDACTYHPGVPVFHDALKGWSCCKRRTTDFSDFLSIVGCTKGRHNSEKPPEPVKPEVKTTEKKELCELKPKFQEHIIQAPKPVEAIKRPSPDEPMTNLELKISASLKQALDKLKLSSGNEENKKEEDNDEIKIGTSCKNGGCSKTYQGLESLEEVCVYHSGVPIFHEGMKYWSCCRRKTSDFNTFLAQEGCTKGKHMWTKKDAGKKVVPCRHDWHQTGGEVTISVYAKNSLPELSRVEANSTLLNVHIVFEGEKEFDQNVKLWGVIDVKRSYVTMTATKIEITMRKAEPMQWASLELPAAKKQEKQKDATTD
active: [4] 0.288
inactive: vemurafenib 0.017 | [1] -0.003 | barasertib -0.029 | [2] 0.009 | volasertib 0.02 | [3] 0.002 | [5] -0.003 | saracatinib -0.006 | sotrastaurin -0.036

DLG3 isoform 2 (UniProt Q92796)
inactive: vemurafenib 0.109 | [1] 0.005 | barasertib 0.047 | [2] -0.128 | volasertib -0.006 | [3] -0.057 | [4] -0.14 | [5] 0.038 | saracatinib 0.004 | sotrastaurin 0.043

CSTF2 (UniProt P33240)
Sequence of UniProt P33240 (P33240 whole entry, looked up): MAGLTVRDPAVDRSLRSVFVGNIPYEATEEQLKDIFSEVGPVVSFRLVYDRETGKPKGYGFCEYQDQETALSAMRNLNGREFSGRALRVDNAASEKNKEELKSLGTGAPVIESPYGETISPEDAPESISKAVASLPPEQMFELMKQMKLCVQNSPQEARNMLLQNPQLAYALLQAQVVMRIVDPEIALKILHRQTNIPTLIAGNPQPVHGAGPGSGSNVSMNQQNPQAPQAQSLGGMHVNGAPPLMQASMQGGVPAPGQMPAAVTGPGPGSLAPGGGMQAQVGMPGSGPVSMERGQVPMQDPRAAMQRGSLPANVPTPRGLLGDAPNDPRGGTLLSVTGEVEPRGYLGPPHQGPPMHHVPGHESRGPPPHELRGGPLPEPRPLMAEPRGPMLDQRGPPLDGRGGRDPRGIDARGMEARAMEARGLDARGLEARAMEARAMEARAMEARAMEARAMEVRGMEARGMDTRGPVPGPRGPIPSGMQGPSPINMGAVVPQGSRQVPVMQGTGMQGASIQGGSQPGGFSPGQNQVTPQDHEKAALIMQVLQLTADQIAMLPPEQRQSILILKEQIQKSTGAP
inactive: vemurafenib 0.011 | [1] -0.015 | [2] 0.062 | volasertib -0.012 | [3] -0.037 | [4] -0.053 | [5] 0.042 | saracatinib 0.007 | sotrastaurin 0.038
active: barasertib 0.27

DENND4A isoform 2 (UniProt Q7Z401)
Sequence of UniProt Q7Z401 (Q7Z401 whole entry, looked up): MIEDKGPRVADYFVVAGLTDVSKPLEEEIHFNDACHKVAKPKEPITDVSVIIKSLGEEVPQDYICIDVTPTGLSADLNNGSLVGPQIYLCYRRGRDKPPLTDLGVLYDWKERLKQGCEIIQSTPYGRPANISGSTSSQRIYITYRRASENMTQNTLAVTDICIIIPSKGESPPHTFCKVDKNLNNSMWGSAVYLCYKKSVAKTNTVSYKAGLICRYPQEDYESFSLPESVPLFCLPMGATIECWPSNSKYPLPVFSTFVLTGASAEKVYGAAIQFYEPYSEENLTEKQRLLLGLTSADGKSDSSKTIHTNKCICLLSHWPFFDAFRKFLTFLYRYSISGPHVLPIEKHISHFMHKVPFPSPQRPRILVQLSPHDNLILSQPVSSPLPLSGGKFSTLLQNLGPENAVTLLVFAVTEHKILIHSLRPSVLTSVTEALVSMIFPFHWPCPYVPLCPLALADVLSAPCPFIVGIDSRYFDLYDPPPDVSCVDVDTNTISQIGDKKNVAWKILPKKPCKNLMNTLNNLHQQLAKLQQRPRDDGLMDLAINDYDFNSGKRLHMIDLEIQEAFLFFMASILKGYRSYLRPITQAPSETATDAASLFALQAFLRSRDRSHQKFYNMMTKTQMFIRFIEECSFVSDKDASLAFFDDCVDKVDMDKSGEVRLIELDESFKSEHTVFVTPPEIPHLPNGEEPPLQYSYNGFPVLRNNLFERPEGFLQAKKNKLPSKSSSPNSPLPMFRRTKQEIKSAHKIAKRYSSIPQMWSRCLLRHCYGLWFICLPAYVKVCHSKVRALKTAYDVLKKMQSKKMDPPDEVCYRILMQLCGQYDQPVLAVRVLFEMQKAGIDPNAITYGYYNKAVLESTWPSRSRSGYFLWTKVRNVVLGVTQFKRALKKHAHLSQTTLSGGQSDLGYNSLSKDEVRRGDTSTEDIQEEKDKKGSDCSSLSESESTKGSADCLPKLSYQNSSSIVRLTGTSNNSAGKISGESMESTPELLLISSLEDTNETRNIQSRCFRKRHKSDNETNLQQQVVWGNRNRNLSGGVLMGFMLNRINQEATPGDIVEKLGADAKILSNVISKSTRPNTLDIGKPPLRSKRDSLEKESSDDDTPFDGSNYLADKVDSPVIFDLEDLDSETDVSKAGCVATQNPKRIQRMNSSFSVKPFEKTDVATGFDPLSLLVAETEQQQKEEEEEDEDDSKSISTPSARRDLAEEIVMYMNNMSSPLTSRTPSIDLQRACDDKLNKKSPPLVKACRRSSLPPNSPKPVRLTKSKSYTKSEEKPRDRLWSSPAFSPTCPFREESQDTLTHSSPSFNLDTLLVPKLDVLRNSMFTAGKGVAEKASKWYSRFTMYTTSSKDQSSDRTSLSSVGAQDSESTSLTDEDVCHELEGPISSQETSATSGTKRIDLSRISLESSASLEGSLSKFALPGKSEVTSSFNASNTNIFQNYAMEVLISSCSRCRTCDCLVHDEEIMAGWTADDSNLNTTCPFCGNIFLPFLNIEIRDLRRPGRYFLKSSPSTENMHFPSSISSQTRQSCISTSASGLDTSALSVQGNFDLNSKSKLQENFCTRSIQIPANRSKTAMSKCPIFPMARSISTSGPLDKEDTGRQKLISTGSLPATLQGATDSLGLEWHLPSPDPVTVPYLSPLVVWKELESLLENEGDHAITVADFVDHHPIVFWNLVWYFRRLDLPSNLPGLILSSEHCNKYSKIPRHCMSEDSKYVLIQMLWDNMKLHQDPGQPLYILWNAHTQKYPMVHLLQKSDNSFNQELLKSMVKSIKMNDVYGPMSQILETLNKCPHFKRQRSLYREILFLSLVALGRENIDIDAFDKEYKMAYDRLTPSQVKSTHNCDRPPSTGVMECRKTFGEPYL
inactive: vemurafenib -0.024 | [1] 0.024 | barasertib 0.029 | [2] 0.011 | volasertib -0.069 | [3] 0.004 | [4] -0.132 | [5] 0.099 | saracatinib 0.059 | sotrastaurin 0.025

CHMP4A isoform 2 (UniProt Q9BY43)
active: [4] -0.278
inactive: vemurafenib 0 | [1] -0.002 | barasertib -0.053 | [2] 0.064 | volasertib 0.039 | [3] -0.002 | [5] 0.222 | saracatinib 0.048 | sotrastaurin 0.024

COQ8A (UniProt Q8NI60)
inactive: vemurafenib 0.036 | [1] -0.009 | barasertib 0.134 | [2] 0.026 | volasertib -0.026 | [3] -0.029 | [4] -0.214 | sotrastaurin 0.016
active: [5] 0.573 | saracatinib 0.697

DPH5 isoform 5 (UniProt Q9H2P9)
inactive: vemurafenib 0.144 | [1] 0.016 | barasertib -0.05 | [2] 0.16 | volasertib 0.273 | [3] -0.011 | [4] 0.182 | [5] 0.033 | saracatinib -0.029 | sotrastaurin 0.049

CWC22 (UniProt Q9HCG8)
inactive: vemurafenib 0.002 | [1] 0.045 | barasertib 0.028 | [2] -0.209 | volasertib -0.033 | [3] 0.017 | saracatinib -0.052 | sotrastaurin -0.013
active: [4] 0.393 | [5] -0.273

DERA (UniProt Q9Y315)
active: [4] 0.985
inactive: vemurafenib -0.013 | [1] -0.001 | barasertib -0.064 | [2] 0.077 | volasertib 0.025 | [3] -0.031 | [5] -0.115 | saracatinib 0 | sotrastaurin -0.03

DES (UniProt P17661)
Sequence of UniProt P17661 (P17661 whole entry, looked up): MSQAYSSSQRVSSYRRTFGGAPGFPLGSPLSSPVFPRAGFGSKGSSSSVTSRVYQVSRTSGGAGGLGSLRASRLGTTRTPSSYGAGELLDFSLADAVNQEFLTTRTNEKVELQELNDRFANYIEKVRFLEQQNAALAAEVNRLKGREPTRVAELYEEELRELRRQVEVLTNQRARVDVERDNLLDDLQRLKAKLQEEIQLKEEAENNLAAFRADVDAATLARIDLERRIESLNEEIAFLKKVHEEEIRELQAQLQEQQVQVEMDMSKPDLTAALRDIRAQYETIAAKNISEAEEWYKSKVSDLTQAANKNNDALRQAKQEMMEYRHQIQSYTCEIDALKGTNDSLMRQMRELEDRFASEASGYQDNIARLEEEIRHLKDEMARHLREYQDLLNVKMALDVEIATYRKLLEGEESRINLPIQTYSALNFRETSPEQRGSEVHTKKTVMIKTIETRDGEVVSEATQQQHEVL
active: [4] -0.434
inactive: vemurafenib 0.084 | [1] 0.008 | barasertib -0.001 | [2] 0.045 | volasertib 0.058 | [3] -0.026 | [5] 0.149 | saracatinib 0.106 | sotrastaurin -0.012

DDA1 (UniProt Q9BW61)
inactive: vemurafenib -0.02 | [1] 0.038 | barasertib -0.004 | [2] 0.003 | volasertib 0 | [3] 0.046 | [4] 0 | [5] -0.023 | saracatinib 0.019 | sotrastaurin -0.025

CIP2A (UniProt Q8TCG1)
inactive: vemurafenib 0.036 | [1] 0.019 | barasertib 0.153 | [2] 0.001 | volasertib -0.086 | [3] 0.037 | [4] -0.07 | [5] -0.075 | saracatinib 0.009 | sotrastaurin 0.014

CHUK (UniProt O15111)
Sequence of UniProt O15111 (O15111 whole entry, looked up): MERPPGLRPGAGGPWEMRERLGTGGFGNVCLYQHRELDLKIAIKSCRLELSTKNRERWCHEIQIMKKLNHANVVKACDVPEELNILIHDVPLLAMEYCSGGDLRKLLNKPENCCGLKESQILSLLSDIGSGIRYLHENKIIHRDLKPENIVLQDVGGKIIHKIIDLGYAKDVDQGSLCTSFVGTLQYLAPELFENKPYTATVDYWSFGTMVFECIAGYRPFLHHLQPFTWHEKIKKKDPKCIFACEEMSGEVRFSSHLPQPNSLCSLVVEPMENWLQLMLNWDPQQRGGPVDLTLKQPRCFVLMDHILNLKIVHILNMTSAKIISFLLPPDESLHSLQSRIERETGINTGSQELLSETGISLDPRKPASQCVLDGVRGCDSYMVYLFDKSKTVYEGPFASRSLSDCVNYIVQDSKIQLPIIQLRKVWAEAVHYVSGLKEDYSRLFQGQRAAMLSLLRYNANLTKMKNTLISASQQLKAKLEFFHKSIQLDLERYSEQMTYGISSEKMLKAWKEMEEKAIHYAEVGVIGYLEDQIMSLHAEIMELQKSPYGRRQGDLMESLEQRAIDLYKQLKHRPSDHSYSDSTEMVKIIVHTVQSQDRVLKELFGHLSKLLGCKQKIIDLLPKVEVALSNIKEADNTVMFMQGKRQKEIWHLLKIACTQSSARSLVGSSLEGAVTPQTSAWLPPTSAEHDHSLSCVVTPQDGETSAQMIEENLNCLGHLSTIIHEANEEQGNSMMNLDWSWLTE
inactive: vemurafenib 0.026 | [1] 0.001 | barasertib 0.059 | [2] -0.095 | volasertib -0.047 | [3] -0.045 | [4] 0.111 | [5] -0.097 | saracatinib 0.059 | sotrastaurin 0.017

CKAP2 (UniProt Q8WWK9)
inactive: vemurafenib -0.095 | [1] 0.01 | barasertib -0.014 | [2] 0.073 | volasertib 0.009 | [3] -0.024 | [4] 0.062 | [5] -0.094 | saracatinib 0.019 | sotrastaurin 0.019

DCP2 (UniProt Q8IU60)
inactive: vemurafenib -0.05 | [1] -0.038 | barasertib 0.014 | [2] 0.016 | volasertib -0.061 | [3] -0.028 | [4] 0.059 | [5] -0.13 | saracatinib -0.023 | sotrastaurin -0.01

CYCS (UniProt P99999)
inactive: vemurafenib -0.011 | [1] -0.001 | barasertib -0.01 | [2] 0.061 | volasertib 0.041 | [3] 0.018 | [4] -0.025 | [5] 0.052 | saracatinib 0.008 | sotrastaurin -0.017

CSNK2A2 (UniProt P19784)
inactive: vemurafenib -0.219 | [1] -0.005 | barasertib -0.044 | [2] -0.031 | volasertib -0.082 | [3] 0.011 | [4] -0.092 | [5] 0.418 | saracatinib 0 | sotrastaurin 0.023

DNAJC5 (UniProt Q9H3Z4)
Sequence of UniProt Q9H3Z4 (Q9H3Z4 whole entry, looked up): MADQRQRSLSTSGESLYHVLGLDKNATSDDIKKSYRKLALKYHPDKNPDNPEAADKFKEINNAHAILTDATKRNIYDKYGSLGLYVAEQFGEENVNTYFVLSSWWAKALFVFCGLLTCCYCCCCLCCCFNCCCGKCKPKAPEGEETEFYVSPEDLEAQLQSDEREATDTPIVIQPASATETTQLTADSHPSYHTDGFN
active: [4] -0.476
inactive: vemurafenib 0.001 | [1] -0.02 | barasertib 0.008 | [2] -0.031 | volasertib 0.012 | [3] 0.015 | [5] 0.243 | saracatinib 0.01 | sotrastaurin 0.041

CMPK2 (UniProt Q5EBM0)
inactive: vemurafenib 0.026 | [1] 0.048 | barasertib 0.155 | [2] 0.018 | volasertib 0.015 | [3] -0.03 | [4] -0.001 | [5] 0.007 | saracatinib 0.006 | sotrastaurin -0.019

CSNK2B (UniProt P67870)
inactive: vemurafenib -0.042 | [1] 0.03 | barasertib -0.032 | [2] -0.007 | volasertib -0.038 | [3] 0.015 | [4] 0.01 | [5] 0.124 | saracatinib -0.066 | sotrastaurin -0.029

CIB1 (UniProt Q99828)
inactive: vemurafenib 0.096 | [1] 0.027 | barasertib 0.155 | [2] -0.013 | volasertib 0.008 | [3] -0.047 | [4] -0.028 | [5] -0.028 | saracatinib 0.017 | sotrastaurin -0.077

DCP1A (UniProt Q9NPI6)
inactive: vemurafenib 0.023 | [1] 0.017 | barasertib -0.066 | [2] 0.077 | volasertib -0.055 | [3] 0.029 | [4] -0.082 | [5] 0.059 | saracatinib -0.006 | sotrastaurin -0.053

CNOT4 isoform 6 (UniProt O95628)
inactive: vemurafenib -0.052 | [1] 0.008 | barasertib -0.014 | [2] 0.057 | volasertib 0.009 | [3] 0.108 | [4] -0.053 | [5] 0 | saracatinib 0.057 | sotrastaurin -0.005

DNAAF5 (UniProt Q86Y56)
Sequence of UniProt Q86Y56 (Q86Y56 whole entry, looked up): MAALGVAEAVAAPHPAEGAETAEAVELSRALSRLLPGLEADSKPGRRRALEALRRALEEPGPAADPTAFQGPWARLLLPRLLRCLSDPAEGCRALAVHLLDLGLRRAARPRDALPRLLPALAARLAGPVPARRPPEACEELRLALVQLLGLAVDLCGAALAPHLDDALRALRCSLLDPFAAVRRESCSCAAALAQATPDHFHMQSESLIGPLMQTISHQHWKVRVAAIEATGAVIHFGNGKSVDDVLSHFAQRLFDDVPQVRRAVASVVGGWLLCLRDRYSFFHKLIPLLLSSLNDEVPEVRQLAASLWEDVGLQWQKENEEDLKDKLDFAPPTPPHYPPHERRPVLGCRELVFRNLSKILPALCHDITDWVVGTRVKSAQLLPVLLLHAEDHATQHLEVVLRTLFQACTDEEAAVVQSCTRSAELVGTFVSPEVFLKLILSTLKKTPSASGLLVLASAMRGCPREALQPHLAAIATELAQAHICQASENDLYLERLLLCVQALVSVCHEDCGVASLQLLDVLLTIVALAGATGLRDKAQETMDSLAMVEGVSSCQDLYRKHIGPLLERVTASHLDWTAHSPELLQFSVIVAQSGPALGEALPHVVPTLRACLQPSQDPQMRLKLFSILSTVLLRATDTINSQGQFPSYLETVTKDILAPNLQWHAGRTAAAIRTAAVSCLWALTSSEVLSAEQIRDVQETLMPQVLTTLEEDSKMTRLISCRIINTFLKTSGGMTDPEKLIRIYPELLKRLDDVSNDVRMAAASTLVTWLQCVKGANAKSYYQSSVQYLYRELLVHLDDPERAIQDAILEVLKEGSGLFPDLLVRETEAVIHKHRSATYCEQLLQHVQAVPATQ
inactive: vemurafenib -0.006 | [1] -0.007 | barasertib 0.03 | [2] -0.062 | volasertib -0.06 | [3] 0.047 | [4] -0.035 | [5] -0.049 | saracatinib 0.04 | sotrastaurin 0.044

CNOT4 isoform 9 (UniProt O95628)
inactive: vemurafenib 0.027 | [1] 0.014 | barasertib -0.195 | [2] 0.028 | volasertib -0.03 | [3] 0.015 | [5] 0.22 | saracatinib 0.1 | sotrastaurin 0.075
active: [4] -1.23

CTNNBL1 (UniProt Q8WYA6)
inactive: vemurafenib 0.004 | [1] 0.016 | barasertib 0.005 | [2] -0.042 | volasertib -0.041 | [3] -0.16 | [4] -0.013 | [5] -0.091 | saracatinib 0.023 | sotrastaurin 0.015

COMT (UniProt P21964)
inactive: vemurafenib -0.052 | [1] 0.012 | barasertib 0.024 | [2] -0.101 | volasertib -0.056 | [3] 0.039 | [4] 0.026 | [5] 0.005 | saracatinib 0.008 | sotrastaurin 0.036

DDX4 (UniProt Q9NQI0)
inactive: vemurafenib -0.044 | [1] -0.015 | barasertib 0.069 | [2] -0.071 | volasertib -0.021 | [3] 0.015 | [4] -0.167 | [5] 0 | saracatinib -0.027

CHEK1 (UniProt O14757)
inactive: vemurafenib -0.02 | [1] 0.006 | barasertib 0.015 | [2] -0.031 | volasertib -0.012 | [3] -0.012 | [4] -0.008 | [5] -0.045 | saracatinib -0.004 | sotrastaurin -0.014

CORO1A (UniProt P31146)
inactive: vemurafenib -0.021 | [1] -0.001 | barasertib 0.013 | [2] 0.025 | volasertib -0.035 | [3] 0.11 | [4] -0.113 | [5] 0.021 | saracatinib -0.169 | sotrastaurin -0.007
